# Active and inactive are the calls of the source. Rule for the calls: active = hit-call score of the fitted dose curve at least 0.9, where 1 is the maximum; inactive = score below 0.9.
# Test system: not listed separately
# Experiment: ATG_CRE_CIS: Attagene CIS-FACTORIAL HepG2 Assay for human cAMP Responsive Element (CRE) binding protein 3 (AID 2282926)
# Conditions: HepG2 CRE cis-reporter, Attagene multiplexed mRNA; actives raise or lower the signal
# Procedure, shortened: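 Liver-derived HepG2, transfected with a CRE-containing reporter panel, exposed 24 h; transcript levels sized and quantified by capillary electrophoresis of labelled amplicons; signal changes either way referenced to vehicle.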
SMILES,outcome,AC50
Cc1cncc(C)c1,inactive,–
O=C(O)CN(CCCN(CC(=O)O)CC(=O)O)CC(=O)O,inactive,–
CC(O)COc1ccccc1 (stereo unspecified),inactive,–
COc1cc([N+](=O)[O-])ccc1N,inactive,–
CC(C)(c1ccc(Oc2ccc(N)cc2)cc1)c1ccc(Oc2ccc(N)cc2)cc1,inactive,–
O=S(=O)(O)c1ccc2cc(O)ccc2c1,inactive,–
CN(CCO)S(=O)(=O)C(F)(F)C(F)(F)C(F)(F)C(F)(F)C(F)(F)C(F)(F)C(F)(F)C(F)(F)F,inactive,–
C=CC(=O)OCC(CO)(COCC(COC(=O)C=C)(COC(=O)C=C)COC(=O)C=C)COC(=O)C=C,inactive,–
O=CC(F)(F)C(F)(F)C(F)(F)C(F)F,inactive,–
CCc1ccccc1O,inactive,–
Cc1cc(C(=C2C=CC(=Nc3ccc(S(=O)(=O)O)cc3)C=C2)c2ccc(Nc3ccc(S(=O)(=O)O)cc3)cc2)cc(S(=O)(=O)O)c1N,inactive,–
FC(OC(F)(F)C(F)(F)C(F)(F)F)C(F)(F)F (stereo unspecified),inactive,–
O=C1C=CC(=O)N1c1cccc(N2C(=O)C=CC2=O)c1,inactive,–
O=C(C=C(O)C(F)(F)F)C(F)(F)F,inactive,–
Oc1ccc(Cc2ccccc2O)cc1,inactive,–
CCCCN(C)C,inactive,–
Cc1cc(=O)oc2cc(O)ccc12,inactive,–
CC=O,inactive,–
c1cc2cccc3c4cccc5cccc(c(c1)c23)c54,inactive,–

SMILES,outcome,AC50
O=C(O)CCC(F)(F)C(F)(F)C(F)(F)C(F)(F)C(F)(F)C(F)(F)F,inactive,–
CCCCCCCCCCCCCCCC(=O)OC,inactive,–
CC(=O)Nc1ccc(S(N)(=O)=O)cc1,inactive,–
NCCN,inactive,–
C=CCOCC(CO)(CO)CO,inactive,–
CC1CCC(C(=O)O)CC1 (stereo unspecified),inactive,–
CCCCCc1ccc(O)cc1,inactive,–
Oc1c(Cl)ccc(Cl)c1Cl,inactive,–
COC1=CC(=O)C[C@@H](C)[C@]12Oc1c(Cl)c(OC)cc(OC)c1C2=O,–,130 µM (active)
CCN(CC)CC,inactive,–
COC(=O)CC(C(C)=O)C(=O)OC (stereo unspecified),inactive,–
CCO[Si](C)(C)OCC,inactive,–
CCCCCCc1ccc(N)cc1,inactive,–
CCCCCCCCC(C)=O,inactive,–
CC(C)(C)c1ccc(CCC=O)cc1,inactive,–
C/C=C/C(=O)C1=C(C)CCCC1(C)C,–,34.4 µM (active)
COCN(COC)c1nc(N(COC)COC)nc(N(COC)COC)n1,inactive,–
FC1(F)C=CC(F)(F)C1(F)F,inactive,–
CCC(=O)O,inactive,–

# Biological target: CCAAT/enhancer-binding protein beta (Homo sapiens) (UniProt P17676)
# Experiment: ATG_C_EBP_CIS: Attagene CIS-FACTORIAL HepG2 Assay for human CCAAT/Enhancer Binding Protein (C/EBP) beta (AID 2282927)
# Conditions: HepG2 Attagene cis-factorial transcription factor reporter; actives raise or lower the signal
# Procedure, shortened: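 Endogenous transcription factor activity in human liver HepG2 cells is inferred from induction of a CEBPB-linked reporter mRNA. Exposure lasts 24 h; activity is fitted in both directions relative to DMSO.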
# Sequence of CCAAT/enhancer-binding protein beta (Homo sapiens) (P17676 whole entry, looked up): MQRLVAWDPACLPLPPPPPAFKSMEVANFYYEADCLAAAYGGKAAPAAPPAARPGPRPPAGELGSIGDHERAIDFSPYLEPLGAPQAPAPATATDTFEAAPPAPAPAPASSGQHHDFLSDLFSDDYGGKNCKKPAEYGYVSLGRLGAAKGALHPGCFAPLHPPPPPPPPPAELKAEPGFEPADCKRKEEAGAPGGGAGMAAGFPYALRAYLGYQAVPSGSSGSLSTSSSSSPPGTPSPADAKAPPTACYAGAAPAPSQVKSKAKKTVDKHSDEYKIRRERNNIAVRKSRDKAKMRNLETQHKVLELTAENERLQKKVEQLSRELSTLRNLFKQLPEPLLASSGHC
row,SMILES,outcome
1,Cc1cncc(C)c1,inactive
2,O=C(O)CN(CCCN(CC(=O)O)CC(=O)O)CC(=O)O,inactive
3,CC(O)COc1ccccc1 (stereo unspecified),inactive
4,COc1cc([N+](=O)[O-])ccc1N,inactive
5,CC(C)(c1ccc(Oc2ccc(N)cc2)cc1)c1ccc(Oc2ccc(N)cc2)cc1,inactive
6,O=S(=O)(O)c1ccc2cc(O)ccc2c1,inactive
7,CN(CCO)S(=O)(=O)C(F)(F)C(F)(F)C(F)(F)C(F)(F)C(F)(F)C(F)(F)C(F)(F)C(F)(F)F,inactive
8,C=CC(=O)OCC(CO)(COCC(COC(=O)C=C)(COC(=O)C=C)COC(=O)C=C)COC(=O)C=C,inactive
9,O=CC(F)(F)C(F)(F)C(F)(F)C(F)F,inactive
10,CCc1ccccc1O,inactive
11,Cc1cc(C(=C2C=CC(=Nc3ccc(S(=O)(=O)O)cc3)C=C2)c2ccc(Nc3ccc(S(=O)(=O)O)cc3)cc2)cc(S(=O)(=O)O)c1N,inactive
12,FC(OC(F)(F)C(F)(F)C(F)(F)F)C(F)(F)F (stereo unspecified),inactive
13,O=C1C=CC(=O)N1c1cccc(N2C(=O)C=CC2=O)c1,inactive
14,O=C(C=C(O)C(F)(F)F)C(F)(F)F,inactive
15,Oc1ccc(Cc2ccccc2O)cc1,inactive
16,CCCCN(C)C,inactive
17,Cc1cc(=O)oc2cc(O)ccc12,inactive
18,CC=O,inactive
19,c1cc2cccc3c4cccc5cccc(c(c1)c23)c54,inactive

row,SMILES,outcome
1,O=C(O)CCC(F)(F)C(F)(F)C(F)(F)C(F)(F)C(F)(F)C(F)(F)F,inactive
2,CCCCCCCCCCCCCCCC(=O)OC,inactive
3,CC(=O)Nc1ccc(S(N)(=O)=O)cc1,inactive
4,NCCN,inactive
5,C=CCOCC(CO)(CO)CO,inactive
6,CC1CCC(C(=O)O)CC1 (stereo unspecified),inactive
7,CCCCCc1ccc(O)cc1,inactive
8,Oc1c(Cl)ccc(Cl)c1Cl,inactive
9,COC1=CC(=O)C[C@@H](C)[C@]12Oc1c(Cl)c(OC)cc(OC)c1C2=O,inactive
10,CCN(CC)CC,inactive
11,COC(=O)CC(C(C)=O)C(=O)OC (stereo unspecified),inactive
12,CCO[Si](C)(C)OCC,inactive
13,CCCCCCc1ccc(N)cc1,inactive
14,CCCCCCCCC(C)=O,inactive
15,CC(C)(C)c1ccc(CCC=O)cc1,inactive
16,C/C=C/C(=O)C1=C(C)CCCC1(C)C,inactive
17,COCN(COC)c1nc(N(COC)COC)nc(N(COC)COC)n1,inactive
18,FC1(F)C=CC(F)(F)C1(F)F,inactive
19,CCC(=O)O,inactive
